TGFb inhibitor: blocks TGF-b signaling; 410,000 compounds, 1.2% hits; HepG2 CAGA-GFP TGF-b/SMAD3 reporter, GFP fluorescence, 18 h; TGF-beta stimulated, 500 pg/mL final; Potency, µM (top dose mostly 46.1 µM), most hits filed as inhibitors; further: nearly all actives have a fitted effect of over 65% in size
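Read-out: total well GFP (ex488/em500-530) summed from mean per-cell fluorescence. Cells: HEPG2 CAGA-GFP, 1% FBS DMEM, 18 h at 37 degrees C with 500 pg/mL final TGF-beta. Unstimulated wells served as the full-inhibition control; stimulated DMSO wells = 0%.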
DT40 TDP1 no CPT: qHTS for Inhibitors of human tyrosyl-DNA phosphodiesterase 1 (TDP1): qHTS in cells in absence of CPT | DT40 Tdp1-/- hTDP1 cells, no CPT, ATP luminescence, 48 h | Potency, µM (doses to about 46.2 µM), usual class: inhibitors | 420,000 compounds, 15% hits | AID 686978, 2013; further: nearly all actives have a fitted effect of over 55% in size
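Chicken DT40 Tdp1-/- cells complemented with human TDP1, screened without camptothecin (DMSO vehicle only), 400 cells/well. Compounds pin-transferred, cells incubated at 37 °C for at least 48 hr. Growth read as ATP-dependent luminescence (CellTiter-Glo, 30 min at RT).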
HepG2 tox: kills HepG2 cells in TGF-b inhibitor counter-screen; 410,000 compounds, 0.76% hits; HepG2 CAGA-GFP viability, ATP luminescence, 18 h; AID 588856; Potency, µM (doses to about 46.1 µM), hits mostly cytotoxic
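CellTiter-Glo luminescence gave cytotoxicity after 18 hours at 37 degrees C. The cells were HepG2 CAGA-GFP in 1% FBS DMEM, stimulated with 500 pg/mL TGF-beta after compound addition. %Activity was normalised to no-cell wells (complete cell-killing) and DMSO (no toxicity), and curves were fitted and classified.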
ASM inhibitor: inhibitors of human secretory acid sphingomyelinase; AID 504937; Potency, µM (top dose mostly 57.5 µM), hits mostly inhibitors; 340,000 compounds, 0.006% hits; placental ASM, HMU-PC fluorogenic substrate, 60 min; P17405
Target sequence (P17405 47-631 limits assumed): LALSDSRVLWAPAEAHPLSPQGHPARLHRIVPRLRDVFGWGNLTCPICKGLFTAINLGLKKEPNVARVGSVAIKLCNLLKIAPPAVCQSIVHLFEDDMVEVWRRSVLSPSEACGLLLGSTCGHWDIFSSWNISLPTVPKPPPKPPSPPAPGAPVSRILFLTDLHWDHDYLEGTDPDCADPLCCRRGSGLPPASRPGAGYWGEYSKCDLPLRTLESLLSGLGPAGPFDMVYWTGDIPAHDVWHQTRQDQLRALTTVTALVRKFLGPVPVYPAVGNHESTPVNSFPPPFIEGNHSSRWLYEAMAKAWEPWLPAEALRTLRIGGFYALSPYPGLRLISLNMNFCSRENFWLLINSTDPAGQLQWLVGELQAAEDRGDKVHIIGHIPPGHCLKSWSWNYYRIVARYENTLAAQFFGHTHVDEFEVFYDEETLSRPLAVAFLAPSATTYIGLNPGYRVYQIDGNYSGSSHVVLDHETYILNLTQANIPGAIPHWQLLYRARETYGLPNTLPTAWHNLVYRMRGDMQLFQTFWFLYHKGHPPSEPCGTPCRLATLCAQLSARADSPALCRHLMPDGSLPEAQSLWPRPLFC
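Human placenta-derived ASM enzyme was preincubated with compound for 10 minutes at room temperature, then given fluorogenic substrate HMU-PC0 (9 uM final) for 60 minutes at 37 °C; a pH 10 stop preceded fluorescence reading at Ex 386/Em 447 nm.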
DT40 TDP1 CPT: DT40-hTDP1 cell growth loss with CPT | Potency, µM (titrated, usually from 46.2 µM), actives largely listed as inhibitors | chicken DT40 Tdp1-/-;hTDP1 cells + 20 nM CPT, ATP luminescence, 48 h | 420,000 compounds, 12% hits; further: nearly all actives have a fitted effect of over 55% in size
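Cell growth measured by CellTiter-Glo luminescence after a minimum 48 h, 37 C compound exposure with 20 nM CPT in Tdp1-knockout DT40 cells stably expressing hTDP1, seeded 400/well; qHTS titration format.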
IL-1B inflam inh: inflammasome signaling inhibition, IL-1 beta readout. activity change, % at 57.5 µM. THP-1 LPS/ATP IL-1B secretion, AlphaLISA, 16 h; stronger effect = lower value. 360,000 compounds, 4.7% hits. AID 743279; in the data active means activity change below about -50%; inconclusive means mostly about -30% to -49%
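Secreted IL-1B measured by AlphaLISA bead assay after 16 h compound exposure of THP-1 cells; compounds (final up to 57.5 uM) added 1 h before LPS (250 ng/mL) and ATP (1.25 mM) stimulation; lower signal means less secretion.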
A number is an active result. Sampled rows, rich in hits. Any-hit rate of the full collection: about 19%. Unless noted, the call rests on the fitted dose curve; in most records, active means well fitted curve in the direction sought with a large enough effect; inconclusive means small, poorly fitted or top-dose-only effect, or another doubt; inactive means no such curve, though single readings can be large; an effect the other way counts as inactive or inconclusive.

Screening O=C(C[n+]1cccc2ccccc21)c1ccc(F)cc1 returned TGFb inhibitor inconclusive, DT40 TDP1 no CPT inactive, HepG2 tox inactive and DT40 TDP1 CPT inactive.
For CN(C(=O)CCN1C(=O)S/C(=C\c2ccccc2)C1=O)C1CCS(=O)(=O)C1 (stereo unspecified) the results were TGFb inhibitor inactive, DT40 TDP1 no CPT inconclusive, HepG2 tox inactive, ASM inhibitor inactive, DT40 TDP1 CPT inconclusive and IL-1B inflam inh inactive.
`CCCN(Cc1cccs1)C(=O)Nc1cc(C)cc(C)c1` gave TGFb inhibitor inactive, DT40 TDP1 no CPT inconclusive, HepG2 tox inactive and DT40 TDP1 CPT 26µM.
`CCOC(=O)C1(C)CCCN(C(=O)c2ccc(-c3ccccc3)cc2)C1` (stereo unspecified) gave TGFb inhibitor inactive, DT40 TDP1 no CPT 16µM, HepG2 tox inactive, DT40 TDP1 CPT inconclusive and IL-1B inflam inh inactive.
`Cc1ccc(Cc2c(-c3cccc(Br)c3)nc3cc(C)c(Br)c(C)n23)cc1` gave TGFb inhibitor inactive, DT40 TDP1 no CPT inconclusive, HepG2 tox inactive, DT40 TDP1 CPT inconclusive and IL-1B inflam inh inactive.
COCCNC(=O)C1(C(F)(F)F)C/C(=C\CCO)CCCO1 (stereo unspecified) was read as TGFb inhibitor inactive and HepG2 tox inactive.
O=C(CCN1CCN(S(=O)(=O)c2ccc(F)cc2)CC1)Nc1ccccc1F was read as TGFb inhibitor inactive, DT40 TDP1 no CPT inactive, HepG2 tox inactive, ASM inhibitor inactive, DT40 TDP1 CPT inactive and IL-1B inflam inh inactive.
COc1ccc(NC(=O)CCS(=O)(=O)c2ccccc2Cl)cc1S(=O)(=O)Nc1ccc(Cl)cc1 was read as TGFb inhibitor inconclusive, DT40 TDP1 no CPT 16µM, HepG2 tox inactive, ASM inhibitor inconclusive, DT40 TDP1 CPT inconclusive and IL-1B inflam inh inactive.
`CCN(CC)S(=O)(=O)c1cccc(NC(=O)CN2C(=O)NC3(CCC(C)CC3)C2=O)c1` (stereo unspecified) gave TGFb inhibitor inactive, DT40 TDP1 no CPT inconclusive, HepG2 tox inactive, ASM inhibitor inactive, DT40 TDP1 CPT inconclusive and IL-1B inflam inh inactive.
Screening Cc1ccc(S(=O)(=O)N2CCN(CCOc3cccc(C)c3)CC2)cc1 returned TGFb inhibitor inconclusive, DT40 TDP1 no CPT 7.3µM, HepG2 tox inactive, ASM inhibitor inactive, DT40 TDP1 CPT inactive and IL-1B inflam inh inactive.
O=C(Cn1nc(-c2ccccc2)nc(Cc2ccccc2)c1=O)Nc1ccccc1 was read as TGFb inhibitor inactive, DT40 TDP1 no CPT inactive, HepG2 tox inactive and DT40 TDP1 CPT inactive.
Screening CCc1cc(C(=O)c2ccccc2)c(N)s1 returned TGFb inhibitor inactive, DT40 TDP1 no CPT inconclusive, HepG2 tox inactive, ASM inhibitor inactive, DT40 TDP1 CPT 26µM and IL-1B inflam inh inactive.
For Cc1cccc(NC(=O)CSc2nnc(-c3cccs3)o2)c1 the results were TGFb inhibitor inactive, DT40 TDP1 no CPT inconclusive, HepG2 tox inactive and DT40 TDP1 CPT inconclusive.
O=C1C(Cl)=C(N2CCCCC2)C(=O)C(Cl)=C1c1cnc(N2CCCCC2)s1 was read as TGFb inhibitor inactive, DT40 TDP1 no CPT 0.92µM, HepG2 tox inactive, ASM inhibitor inactive, DT40 TDP1 CPT 0.92µM and IL-1B inflam inh -71.
`CC1CCN(C(=O)c2cc3c(=O)n(C)c4ccccc4c3s2)CC1` gave TGFb inhibitor inactive, DT40 TDP1 no CPT inconclusive, HepG2 tox inactive and DT40 TDP1 CPT 11.6µM.
CCc1ccc(/C=N/NC(=O)Cc2cccn2C)cc1 was read as TGFb inhibitor inactive, DT40 TDP1 no CPT inactive, HepG2 tox inactive, ASM inhibitor inactive, DT40 TDP1 CPT inactive and IL-1B inflam inh inactive.

Compound activity: PubChem BioAssay, National Center for Advancing Translational Sciences (NCATS)
